This note sets out measurements from paper PMC7819943, “Rice protein-binding microarrays: a tool to detect cis-acting elements near promoter regions in rice”.

The full ranking holds about 68,000 sequences; the median of “fluorescence intensity (a.u.)” is about 9,100, and the highest 2% start at about 16,000. This excerpt belongs to a sample that is enriched for the highest values.

For this assay, the target named is OsWRKY34 (Oryza sativa, UniProt Q0JBA9 1-250). Put plainly: protein-binding microarray (RPBM); PBS, 2% BSA, 51.3 ng/ul salmon testes DNA, 50 uM zinc acetate, 200 nM TF, 25 C, 1 h; high values mean tight binding. The settings on record: protein: recombinant; tags: N-terminal polyhistidine and DsRed monomer fusion (pET32a); label: CyDye5-dUTP incorporated in the synthesized complementary strand; 3' TTTTT single-stranded linker to array surface; dsDNA, one strand shown. The essentials: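 Transcription factors were made in E. coli BL21-CodonPlus as N-terminal fusions to a polyhistidine tag and DsRed, then purified on Ni–NTA. After primer extension with Cy5-dUTP and blocking with 2% BSA, a custom Agilent array was exposed for 1 h at 25 °C to 200 nM protein in PBS, 2% BSA, salmon testes DNA and 50 µM zinc acetate. Washed arrays were scanned on an Axon 4000B, and the binding signal is per-feature fluorescence intensity in arbitrary units.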
Sequence of OsWRKY34 (Q0JBA9 entry or part of it): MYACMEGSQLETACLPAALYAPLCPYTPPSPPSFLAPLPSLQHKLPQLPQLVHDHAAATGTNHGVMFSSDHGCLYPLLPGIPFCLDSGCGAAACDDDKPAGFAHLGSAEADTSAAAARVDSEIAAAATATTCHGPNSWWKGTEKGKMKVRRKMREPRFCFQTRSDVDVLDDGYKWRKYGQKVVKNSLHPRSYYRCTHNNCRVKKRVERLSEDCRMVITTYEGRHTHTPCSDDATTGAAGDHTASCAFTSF
With “GCTAGGTCAACTTTGCTCTCAGCTCTCGCTCCCGATGCCACGGAGTCACCTAGTGCAG”, the binding signal was 9760 fluorescence intensity (a.u.).

Consider “ATATAGGTTACGGATTTGTCATTGGTCGTTGTATTCTTTTCGGAGTCACCTAGTGCAG”, for which the binding signal is 10600 fluorescence intensity (a.u.). To “ATCACGGGATTACACAGCAAAGTAGCAAAGCTAAATTTTACGGAGTCACCTAGTGCAG” belongs 63700 fluorescence intensity (a.u.); to “GTCTCTTTCCGCTGCTTCGTTTCTGTCTCCGGTTTATTCACGGAGTCACCTAGTGCAG”, 18800 fluorescence intensity (a.u.); to “AGTTACCGTTCTAGTCAGGGGCGGATCCAGCGTGGGGCGGCGGAGTCACCTAGTGCAG”, 12600 fluorescence intensity (a.u.). The same measure for “ACTCCCTCCGTTTCAAAATGTTTGACACCGTTGACTTTTTCGGAGTCACCTAGTGCAG”: 18500 fluorescence intensity (a.u.); for “TCCCACTCAGCTGTCCGTCCGCCAATCACTGTACTTCTATCGGAGTCACCTAGTGCAG”: 22000 fluorescence intensity (a.u.). To “TAGGGAGGGTTGTGGGGAGGGGAGCTGTGGCCGCAATGTCCGGAGTCACCTAGTGCAG” belongs 19400 fluorescence intensity (a.u.).

For the sequence “TCTTTTGTATAGCACTGTACCGTATACAACACTGAATACACGGAGTCACCTAGTGCAG”, the binding signal is 8080 fluorescence intensity (a.u.). The same measure for “TGCGCTCATGGCCATCCATTTTCTTCTTCTTCTTTTTTTTCGGAGTCACCTAGTGCAG”: 10300 fluorescence intensity (a.u.); for “ATGTTTACGTGCAACACATTATGGTTCTCTTCTCTGTAAACGGAGTCACCTAGTGCAG”: 8230 fluorescence intensity (a.u.). For “TTTTTTTCGGTCTCAATATTTTTTTTTCTCACGTCTTTCGCGGAGTCACCTAGTGCAG”, the binding signal was 10800 fluorescence intensity (a.u.). To “GAGGGAGGGAGGGAGGGAGACCGCGAGTGTGAGTGACTGCCGGAGTCACCTAGTGCAG” belongs 10200 fluorescence intensity (a.u.); to “TAGTTGTTGTTGTTGTTATTTGTTAATTGGGCCTTGTTCACGGAGTCACCTAGTGCAG”, 12300 fluorescence intensity (a.u.). On to “CTAACACATTCATCACATGATTAAAATTTTATTATTTATACGGAGTCACCTAGTGCAG”, for which the binding signal was 8510 fluorescence intensity (a.u.). For the sequence “AATTTTCTTAAAATTTGAGGTTTAGTTTGACTTTCTTTTTCGGAGTCACCTAGTGCAG”, the binding signal was 9400 fluorescence intensity (a.u.). Take “TCCGCTTCTGCTATCTCTCGTCACTCTTCAGTCTTCACCTCGGAGTCACCTAGTGCAG”: the binding signal was 8050 fluorescence intensity (a.u.). The same measure for “ACTATTGACTTTTTTTCTATGTTAGACCATTCATTTTATTCGGAGTCACCTAGTGCAG”: 12300 fluorescence intensity (a.u.). To “GGTTGTCGTCGTCGTCGTGGCCTACGCCTTCGCTGCTGCTCGGAGTCACCTAGTGCAG” belongs 10600 fluorescence intensity (a.u.). To “CATTTGACTTTTTTCTAGTCAAAGTTATTTATATTTAATTCGGAGTCACCTAGTGCAG” belongs 14100 fluorescence intensity (a.u.); to “GAGCTCGGCGAAATCGATCTGTGGGAGGGAGGGCGGCGAGCGGAGTCACCTAGTGCAG”, 9110 fluorescence intensity (a.u.); to “CGCTGCTTTTGCTGCTGCTGTTGATGATGCATCCCATTCCCGGAGTCACCTAGTGCAG”, 9140 fluorescence intensity (a.u.). Consider “GTGTTTTTTCTTCATTTGTCCCGTAATAAATTTATTTTTTCGGAGTCACCTAGTGCAG”, for which the binding signal was 12500 fluorescence intensity (a.u.).
